Consider 25 compounds from PubChem BioAssay (Tox21).

Unmarked numbers belong to inactive results. Calls follow the shape of the full dose curve.
% is scaled to controls: 0 for no effect and ±100 for the full control effect.

Chain of Acetylcholinesterase (Homo sapiens) (P22303 whole entry, looked up): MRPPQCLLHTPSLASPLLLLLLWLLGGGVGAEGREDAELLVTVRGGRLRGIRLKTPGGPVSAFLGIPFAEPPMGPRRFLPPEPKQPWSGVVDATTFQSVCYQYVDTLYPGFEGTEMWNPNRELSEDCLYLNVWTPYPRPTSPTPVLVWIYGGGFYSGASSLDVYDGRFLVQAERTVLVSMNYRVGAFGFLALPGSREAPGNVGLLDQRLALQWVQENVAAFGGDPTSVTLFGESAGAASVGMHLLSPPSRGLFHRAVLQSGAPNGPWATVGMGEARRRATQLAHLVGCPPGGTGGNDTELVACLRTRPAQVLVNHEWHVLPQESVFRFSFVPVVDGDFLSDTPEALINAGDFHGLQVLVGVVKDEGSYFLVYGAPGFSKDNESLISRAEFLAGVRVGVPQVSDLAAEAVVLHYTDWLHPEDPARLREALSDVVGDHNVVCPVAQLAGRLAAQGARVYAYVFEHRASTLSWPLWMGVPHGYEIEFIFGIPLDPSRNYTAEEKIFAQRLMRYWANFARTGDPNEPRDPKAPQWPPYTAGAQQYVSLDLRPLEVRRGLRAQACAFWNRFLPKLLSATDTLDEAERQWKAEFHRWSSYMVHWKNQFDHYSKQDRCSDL

This assay has as its target Acetylcholinesterase (Homo sapiens) (UniProt P22303). Description: Acetylcholinesterase (AChE) small molecule antagonists: enzyme-based qHTS assay with human liver microsomes (AID 1347399). Also: nearly all actives have a fitted effect of over 60% in size. Particulars: Potency: qHTS inhibition; outcome: qHTS inhibition; series mostly up to 115 µM; activity change, negative = inhibition: at the top concentration. The method in brief:
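Recombinant human AChE (50 mU/mL in the enzyme mix) and human liver microsomes (0.25 mg/mL final) were preincubated with compound and NADPH (0.25 mg/mL final) for 30 min at 37 C. Acetylthiocholine/DTNB was then added; thiocholine was read colorimetrically after 10 min at room temperature.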
A general note: In qHTS, concentration-response curves come from the screen itself.
As for `OCCC(F)(F)C(F)(F)C(F)(F)C(F)(F)C(F)(F)C(F)(F)C(F)(F)C(F)(F)F`, the “activity change, negative = inhibition” value was -0.322%.
`CC(C)(C)C(=O)O`: the “activity change, negative = inhibition” value is -3.02%.
In the case of `O=c1c2ccccc2nnn1CCl` it was 0.0223%; in that of `CCCCCCCCCOC(=O)c1ccccc1C(=O)OCCCCCCCCC`, -1.9%; in that of `CC1(C)OC(=O)Nc2ccc(Br)cc21`, 14% [at 53 µM].
For `CC(C)CCC(=O)CCC(C)C` the value was 0.688%.
In the case of `Nc1cccc2c(N)cccc12` it was -9.79%; in that of `CN(C1CCCCC1)S(=O)(=O)c1ccccc1N`, 0.153%; in that of `CCCCc1ccc2c(n1)[C@@H](c1ccc(OC)cc1C[C@H](C)C(=O)O)[C@H](C(=O)O)[C@H]2c1ccc2c(c1)OCO2`, -0.649%.
Turning to `COc1ccc2[nH]c(S(=O)Cc3ncc(C)c(OC)c3C)nc2n1` (stereo not given), the “activity change, negative = inhibition” value was 2.64% [at 53 µM].
For `C=CCn1cc[n+](C)c1` the value was -2.39%; for `COCCOC(=O)C1=C(C)NC(C)=C(C(=O)OC/C=C/c2ccccc2)C1c1cccc([N+](=O)[O-])c1` (stereo not given), -0.0718% [at 53 µM]; for `CC(=O)c1ccc[nH]1`, -1.38%.
In the case of `C=Cc1ccc(S(=O)(=O)O)cc1` it was 5.46%; in that of `CCOCCOC(=O)/C=C/c1ccc(OC)cc1`, 1.54% [at 53 µM].
In the case of `CCC=CC#N` it was 2.69%; in that of `Nc1nc(CC(=O)O)cs1`, 3.23%.
For the compound `Nc1ccc(F)cc1`, the “activity change, negative = inhibition” value is 0.081%.
Consider `CC(=O)CCC1=C(C)CCCC1(C)C`, for which the “activity change, negative = inhibition” value is 1.18%.
For `C1C2OC2C2C1C1CC2C2OC12` (stereo not given) the value was -1.37%.
With `Brc1cc(-c2ccc(Br)c(Br)c2Br)cc(Br)c1Br`, the “activity change, negative = inhibition” value is 4.45% [at 53 µM].
In the case of `COc1cccc(Br)c1` it was -0.448%.
For `CCC(=O)OCCOc1ccccc1` the value was 0.0659%.
In the case of `Nc1nc(=O)n([C@@H]2O[C@H](CO)[C@@H](O)[C@@H]2F)cc1I` it was -0.154% [at 53 µM].
For `CC(=O)NC1(c2cccc(F)c2)CCN(CC[C@@]2(c3ccc(Cl)c(Cl)c3)CN(c3ccccc3)C(=O)CO2)CC1`, the “activity change, negative = inhibition” value was 1.46%.
